The values below come from ChEMBL document CHEMBL1961873, “Compounds: GSK PKIS; Assays: Nanosyn kinase panel” (2012).

The target of assay [1] is Tyrosine-protein kinase CSK (Homo sapiens) (UniProt P41240). As to conditions: at 1 µM.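 Note: each value is an averaged inhibition reading.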
For assay [2], the target named is T1, Discoidin domain-containing receptor 2 (Homo sapiens) (UniProt Q16832).
T1 sequence (whole entry): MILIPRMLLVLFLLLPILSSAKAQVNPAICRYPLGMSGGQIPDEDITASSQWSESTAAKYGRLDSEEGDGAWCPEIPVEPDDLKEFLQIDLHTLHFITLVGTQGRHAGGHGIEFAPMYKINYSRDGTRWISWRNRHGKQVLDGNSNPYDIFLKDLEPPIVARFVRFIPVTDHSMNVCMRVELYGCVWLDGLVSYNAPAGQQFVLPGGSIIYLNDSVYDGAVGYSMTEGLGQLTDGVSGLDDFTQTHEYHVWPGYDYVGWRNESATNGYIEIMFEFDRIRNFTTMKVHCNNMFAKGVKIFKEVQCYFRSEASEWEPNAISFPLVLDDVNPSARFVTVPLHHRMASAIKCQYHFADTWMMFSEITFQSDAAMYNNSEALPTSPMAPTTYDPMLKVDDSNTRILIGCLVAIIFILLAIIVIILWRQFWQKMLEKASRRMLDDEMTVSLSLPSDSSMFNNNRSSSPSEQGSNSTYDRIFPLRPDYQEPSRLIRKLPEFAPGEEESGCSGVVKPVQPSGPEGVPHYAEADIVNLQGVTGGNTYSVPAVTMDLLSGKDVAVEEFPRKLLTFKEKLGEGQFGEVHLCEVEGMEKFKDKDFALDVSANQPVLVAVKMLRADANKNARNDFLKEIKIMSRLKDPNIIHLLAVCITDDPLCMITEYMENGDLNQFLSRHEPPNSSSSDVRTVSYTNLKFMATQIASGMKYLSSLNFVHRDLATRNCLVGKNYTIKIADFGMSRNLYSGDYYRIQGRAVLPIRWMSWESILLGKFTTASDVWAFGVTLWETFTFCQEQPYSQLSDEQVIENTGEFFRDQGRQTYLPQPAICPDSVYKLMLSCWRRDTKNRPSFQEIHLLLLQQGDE
As to conditions: at 0.1 µM.

The target in assay [3] is T1, Discoidin domain-containing receptor 2 (Homo sapiens). As to conditions: at 1 µM.
The target in assay [4] is Epidermal growth factor receptor (Homo sapiens) (UniProt P00533). As to conditions: at 0.1 µM.
Epidermal growth factor receptor (Homo sapiens), sequence (P00533 whole entry): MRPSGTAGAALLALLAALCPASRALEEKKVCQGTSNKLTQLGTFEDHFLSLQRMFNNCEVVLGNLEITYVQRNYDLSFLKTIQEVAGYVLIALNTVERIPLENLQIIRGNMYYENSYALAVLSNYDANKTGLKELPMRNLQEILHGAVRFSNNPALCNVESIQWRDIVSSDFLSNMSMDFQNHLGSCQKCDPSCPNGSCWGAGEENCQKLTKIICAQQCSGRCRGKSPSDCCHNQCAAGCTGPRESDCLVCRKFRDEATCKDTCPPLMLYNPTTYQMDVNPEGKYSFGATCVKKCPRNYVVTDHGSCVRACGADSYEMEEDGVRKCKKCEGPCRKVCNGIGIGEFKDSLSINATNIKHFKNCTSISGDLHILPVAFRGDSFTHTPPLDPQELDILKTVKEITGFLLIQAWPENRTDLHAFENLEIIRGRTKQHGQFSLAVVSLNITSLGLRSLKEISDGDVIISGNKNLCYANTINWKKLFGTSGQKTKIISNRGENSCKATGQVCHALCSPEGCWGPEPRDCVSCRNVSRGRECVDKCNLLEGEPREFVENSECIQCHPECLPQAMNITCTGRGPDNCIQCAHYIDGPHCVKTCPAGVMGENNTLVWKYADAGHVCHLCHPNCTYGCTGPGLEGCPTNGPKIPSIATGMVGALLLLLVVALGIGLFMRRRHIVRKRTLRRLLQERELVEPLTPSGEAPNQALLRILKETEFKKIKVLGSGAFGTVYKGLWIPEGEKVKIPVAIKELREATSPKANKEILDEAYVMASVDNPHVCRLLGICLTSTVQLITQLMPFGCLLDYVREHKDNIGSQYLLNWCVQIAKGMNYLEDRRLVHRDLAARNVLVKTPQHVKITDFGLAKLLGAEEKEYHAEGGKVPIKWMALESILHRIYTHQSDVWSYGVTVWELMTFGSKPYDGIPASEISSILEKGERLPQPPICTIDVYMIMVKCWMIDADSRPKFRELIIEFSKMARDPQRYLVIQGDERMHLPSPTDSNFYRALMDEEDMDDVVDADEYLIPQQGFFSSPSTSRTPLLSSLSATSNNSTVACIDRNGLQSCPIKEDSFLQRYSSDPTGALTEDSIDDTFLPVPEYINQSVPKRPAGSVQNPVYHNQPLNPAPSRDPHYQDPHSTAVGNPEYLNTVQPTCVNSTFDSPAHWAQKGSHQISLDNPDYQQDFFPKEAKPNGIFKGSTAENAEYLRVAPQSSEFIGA
Assay [5] shares this target. The settings on record: at 1 µM.
Assay [6] has as its system Epidermal growth factor receptor (Homo sapiens), P00533 [L858R]. The settings on record: at 0.1 µM.
Assay [7] shares this test system. The settings on record: at 1 µM.
Assay [8] has as its system Epidermal growth factor receptor (Homo sapiens), P00533 [L861Q]. The settings on record: at 0.1 µM.
Assay [9] has the same test system. As to conditions: at 1 µM.
Assay [10] relates to Epidermal growth factor receptor (Homo sapiens), P00533 [T790M]. As to conditions: at 0.1 µM.
Assay [11] has the same test system. As to conditions: at 1 µM.
For assay [12], the system named is Epidermal growth factor receptor (Homo sapiens), P00533 [L858R,T790M]. The settings on record: at 0.1 µM.
Epidermal growth factor receptor (Homo sapiens), P00533 [L858R,T790M], sequence (P00533 whole entry T790M/L858R, looked up): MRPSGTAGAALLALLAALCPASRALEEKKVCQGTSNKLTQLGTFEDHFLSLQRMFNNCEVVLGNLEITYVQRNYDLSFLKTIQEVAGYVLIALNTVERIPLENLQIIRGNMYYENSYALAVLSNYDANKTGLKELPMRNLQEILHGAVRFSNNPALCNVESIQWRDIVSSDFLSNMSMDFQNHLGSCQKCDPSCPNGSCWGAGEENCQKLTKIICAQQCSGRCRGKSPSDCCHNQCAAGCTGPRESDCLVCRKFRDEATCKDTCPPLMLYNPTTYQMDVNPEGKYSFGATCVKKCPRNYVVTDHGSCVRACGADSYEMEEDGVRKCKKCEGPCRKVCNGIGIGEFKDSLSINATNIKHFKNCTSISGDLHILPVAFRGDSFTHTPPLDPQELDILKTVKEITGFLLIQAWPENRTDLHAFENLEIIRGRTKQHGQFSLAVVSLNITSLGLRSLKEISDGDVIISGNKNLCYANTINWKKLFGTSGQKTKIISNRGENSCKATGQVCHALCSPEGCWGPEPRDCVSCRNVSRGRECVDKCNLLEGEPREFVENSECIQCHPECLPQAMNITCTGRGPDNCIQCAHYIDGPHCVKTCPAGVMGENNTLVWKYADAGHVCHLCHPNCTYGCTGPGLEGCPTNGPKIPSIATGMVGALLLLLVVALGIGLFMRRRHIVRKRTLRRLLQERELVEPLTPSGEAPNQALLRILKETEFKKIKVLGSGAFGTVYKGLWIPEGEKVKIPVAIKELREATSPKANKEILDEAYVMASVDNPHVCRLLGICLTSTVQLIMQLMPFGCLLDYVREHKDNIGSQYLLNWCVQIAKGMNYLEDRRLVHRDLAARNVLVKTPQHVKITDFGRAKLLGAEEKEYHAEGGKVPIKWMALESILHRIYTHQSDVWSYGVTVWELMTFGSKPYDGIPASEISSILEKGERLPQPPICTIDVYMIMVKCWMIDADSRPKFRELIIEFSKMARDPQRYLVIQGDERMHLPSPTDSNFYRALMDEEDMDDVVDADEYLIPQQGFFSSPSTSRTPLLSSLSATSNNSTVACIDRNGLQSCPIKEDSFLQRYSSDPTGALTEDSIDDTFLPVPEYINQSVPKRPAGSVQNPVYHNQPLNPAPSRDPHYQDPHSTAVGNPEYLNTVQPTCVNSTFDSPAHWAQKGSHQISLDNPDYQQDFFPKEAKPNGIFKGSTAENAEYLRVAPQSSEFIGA
Assay [13] shares this test system. As to conditions: at 1 µM.
The target in assay [14] is Ephrin type-A receptor 2 (Homo sapiens) (UniProt P29317). As to conditions: at 0.1 µM.
Ephrin type-A receptor 2 (Homo sapiens), sequence (P29317 whole entry): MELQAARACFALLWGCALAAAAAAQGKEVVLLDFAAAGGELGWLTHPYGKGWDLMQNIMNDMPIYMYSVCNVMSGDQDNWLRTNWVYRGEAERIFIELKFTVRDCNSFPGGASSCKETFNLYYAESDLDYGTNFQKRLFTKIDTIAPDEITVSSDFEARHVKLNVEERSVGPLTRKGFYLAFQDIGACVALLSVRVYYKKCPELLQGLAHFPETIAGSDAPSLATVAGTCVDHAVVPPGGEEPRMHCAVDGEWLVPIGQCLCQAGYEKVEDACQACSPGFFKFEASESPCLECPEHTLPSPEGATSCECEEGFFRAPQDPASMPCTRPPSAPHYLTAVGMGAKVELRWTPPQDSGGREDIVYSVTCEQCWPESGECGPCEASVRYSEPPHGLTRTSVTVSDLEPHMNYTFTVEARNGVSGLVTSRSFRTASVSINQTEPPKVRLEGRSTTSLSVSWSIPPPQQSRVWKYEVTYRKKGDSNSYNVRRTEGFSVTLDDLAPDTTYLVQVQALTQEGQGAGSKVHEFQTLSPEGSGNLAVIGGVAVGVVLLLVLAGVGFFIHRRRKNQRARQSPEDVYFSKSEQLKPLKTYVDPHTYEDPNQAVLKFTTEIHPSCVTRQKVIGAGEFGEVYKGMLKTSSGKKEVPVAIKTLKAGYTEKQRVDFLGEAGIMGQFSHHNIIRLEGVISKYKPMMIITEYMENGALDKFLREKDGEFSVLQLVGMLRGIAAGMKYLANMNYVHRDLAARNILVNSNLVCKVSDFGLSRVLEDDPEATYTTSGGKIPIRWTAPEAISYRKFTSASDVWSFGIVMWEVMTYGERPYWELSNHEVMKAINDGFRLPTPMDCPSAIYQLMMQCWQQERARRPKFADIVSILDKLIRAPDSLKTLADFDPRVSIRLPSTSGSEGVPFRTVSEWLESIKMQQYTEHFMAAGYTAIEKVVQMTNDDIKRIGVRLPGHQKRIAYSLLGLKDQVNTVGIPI
Assay [15] shares this target. As to conditions: at 1 µM.
The target of assay [16] is T2, Ephrin type-A receptor 3 (Homo sapiens) (UniProt P29320).
T2 sequence (whole entry): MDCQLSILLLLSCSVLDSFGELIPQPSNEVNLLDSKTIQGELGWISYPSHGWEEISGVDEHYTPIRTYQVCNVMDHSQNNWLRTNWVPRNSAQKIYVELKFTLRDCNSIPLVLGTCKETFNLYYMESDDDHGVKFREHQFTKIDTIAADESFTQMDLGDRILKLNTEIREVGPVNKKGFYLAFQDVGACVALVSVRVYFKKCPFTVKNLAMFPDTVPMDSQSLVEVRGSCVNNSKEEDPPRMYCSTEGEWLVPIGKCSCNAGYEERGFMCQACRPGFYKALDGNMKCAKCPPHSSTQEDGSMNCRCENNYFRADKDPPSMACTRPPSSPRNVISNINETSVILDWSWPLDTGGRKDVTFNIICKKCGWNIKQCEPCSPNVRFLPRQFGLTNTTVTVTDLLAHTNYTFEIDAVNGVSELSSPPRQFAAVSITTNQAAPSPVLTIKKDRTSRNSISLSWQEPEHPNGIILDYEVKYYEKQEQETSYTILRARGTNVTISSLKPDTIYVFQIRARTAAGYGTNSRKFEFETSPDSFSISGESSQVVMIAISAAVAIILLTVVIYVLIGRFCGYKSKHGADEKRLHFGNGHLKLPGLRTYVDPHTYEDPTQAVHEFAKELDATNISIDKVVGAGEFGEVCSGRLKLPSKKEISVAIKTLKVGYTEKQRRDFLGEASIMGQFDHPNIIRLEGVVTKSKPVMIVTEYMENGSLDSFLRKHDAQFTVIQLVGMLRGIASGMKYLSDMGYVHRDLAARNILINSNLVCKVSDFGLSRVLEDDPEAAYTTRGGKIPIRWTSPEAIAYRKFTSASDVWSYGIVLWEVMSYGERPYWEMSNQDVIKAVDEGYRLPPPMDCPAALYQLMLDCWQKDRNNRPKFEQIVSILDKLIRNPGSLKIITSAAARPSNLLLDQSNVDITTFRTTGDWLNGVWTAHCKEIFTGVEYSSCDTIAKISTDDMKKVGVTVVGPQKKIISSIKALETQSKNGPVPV
As to conditions: at 0.1 µM.

The target of assay [17] is T2, Ephrin type-A receptor 3 (Homo sapiens). The settings on record: at 1 µM.
Assay [18] has as its target Ephrin type-A receptor 4 (Homo sapiens) (UniProt P54764). The settings on record: at 0.1 µM.
Assay [19] has the same target. The settings on record: at 1 µM.
The target of assay [20] is T3, Ephrin type-B receptor 2 (Homo sapiens) (UniProt P29323).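 Note: reported as mean inhibition of EPHB2, from the GSK PKIS dataset.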
T3 sequence (whole entry): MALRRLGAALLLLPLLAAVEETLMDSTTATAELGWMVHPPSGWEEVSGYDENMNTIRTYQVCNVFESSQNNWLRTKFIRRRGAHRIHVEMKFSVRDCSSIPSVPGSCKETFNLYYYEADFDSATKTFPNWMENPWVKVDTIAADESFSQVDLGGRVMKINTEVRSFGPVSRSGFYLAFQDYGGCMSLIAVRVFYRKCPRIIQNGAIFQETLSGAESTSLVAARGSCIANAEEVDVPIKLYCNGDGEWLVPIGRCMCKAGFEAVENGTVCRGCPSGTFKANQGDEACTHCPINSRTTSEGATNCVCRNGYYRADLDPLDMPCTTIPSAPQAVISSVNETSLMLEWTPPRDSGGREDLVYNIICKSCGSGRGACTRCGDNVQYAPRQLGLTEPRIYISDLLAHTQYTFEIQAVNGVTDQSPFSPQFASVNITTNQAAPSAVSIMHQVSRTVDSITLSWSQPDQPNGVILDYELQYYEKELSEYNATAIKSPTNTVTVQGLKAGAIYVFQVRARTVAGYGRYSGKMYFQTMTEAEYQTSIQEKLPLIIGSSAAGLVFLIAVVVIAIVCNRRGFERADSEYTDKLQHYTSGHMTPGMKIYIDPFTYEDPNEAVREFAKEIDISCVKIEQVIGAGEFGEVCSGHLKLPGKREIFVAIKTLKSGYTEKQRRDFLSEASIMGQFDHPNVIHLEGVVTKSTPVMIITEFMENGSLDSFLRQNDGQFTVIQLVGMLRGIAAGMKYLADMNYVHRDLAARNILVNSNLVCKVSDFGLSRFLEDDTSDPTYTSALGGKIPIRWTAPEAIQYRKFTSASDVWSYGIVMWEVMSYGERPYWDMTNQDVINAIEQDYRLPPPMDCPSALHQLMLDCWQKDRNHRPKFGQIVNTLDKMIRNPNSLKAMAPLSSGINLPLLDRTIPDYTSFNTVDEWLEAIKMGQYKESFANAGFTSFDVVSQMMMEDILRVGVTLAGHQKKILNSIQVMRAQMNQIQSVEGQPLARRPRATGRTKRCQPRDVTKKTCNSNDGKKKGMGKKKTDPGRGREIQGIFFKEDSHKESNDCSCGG
The settings on record: at 0.1 µM.

Epidermal growth factor receptor (Homo sapiens), P00533 [L858R], sequence (P00533 whole entry L858R): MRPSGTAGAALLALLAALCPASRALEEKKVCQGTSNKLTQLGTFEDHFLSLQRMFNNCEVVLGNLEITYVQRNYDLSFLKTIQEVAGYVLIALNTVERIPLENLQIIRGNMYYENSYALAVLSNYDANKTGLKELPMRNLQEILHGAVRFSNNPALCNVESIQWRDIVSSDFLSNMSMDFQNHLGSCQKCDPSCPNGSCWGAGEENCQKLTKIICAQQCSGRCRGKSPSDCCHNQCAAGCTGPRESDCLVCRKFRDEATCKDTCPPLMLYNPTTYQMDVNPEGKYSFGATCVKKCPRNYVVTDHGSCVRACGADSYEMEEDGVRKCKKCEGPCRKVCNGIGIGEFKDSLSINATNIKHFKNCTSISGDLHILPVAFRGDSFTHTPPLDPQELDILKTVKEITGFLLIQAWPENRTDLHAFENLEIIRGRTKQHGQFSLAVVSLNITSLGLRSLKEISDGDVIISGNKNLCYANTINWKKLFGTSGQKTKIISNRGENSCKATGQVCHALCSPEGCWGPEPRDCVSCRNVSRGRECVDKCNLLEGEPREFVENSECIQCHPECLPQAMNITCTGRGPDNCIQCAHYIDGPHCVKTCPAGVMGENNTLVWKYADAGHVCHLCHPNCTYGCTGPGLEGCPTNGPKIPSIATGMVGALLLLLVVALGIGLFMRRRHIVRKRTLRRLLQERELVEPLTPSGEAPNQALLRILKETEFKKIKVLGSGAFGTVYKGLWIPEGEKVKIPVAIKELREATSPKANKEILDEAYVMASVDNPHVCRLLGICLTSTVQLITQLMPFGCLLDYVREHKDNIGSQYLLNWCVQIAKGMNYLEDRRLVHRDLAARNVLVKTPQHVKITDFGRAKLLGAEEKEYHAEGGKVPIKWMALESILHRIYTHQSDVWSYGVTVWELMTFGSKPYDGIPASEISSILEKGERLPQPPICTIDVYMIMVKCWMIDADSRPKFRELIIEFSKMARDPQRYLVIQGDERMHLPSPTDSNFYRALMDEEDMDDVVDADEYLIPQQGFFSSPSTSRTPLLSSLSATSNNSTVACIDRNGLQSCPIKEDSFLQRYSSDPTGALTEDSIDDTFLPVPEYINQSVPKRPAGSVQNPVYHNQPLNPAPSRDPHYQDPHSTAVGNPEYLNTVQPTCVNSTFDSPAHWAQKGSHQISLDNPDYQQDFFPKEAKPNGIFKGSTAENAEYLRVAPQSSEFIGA
Tyrosine-protein kinase CSK (Homo sapiens), sequence (P41240 2-450 limits assumed): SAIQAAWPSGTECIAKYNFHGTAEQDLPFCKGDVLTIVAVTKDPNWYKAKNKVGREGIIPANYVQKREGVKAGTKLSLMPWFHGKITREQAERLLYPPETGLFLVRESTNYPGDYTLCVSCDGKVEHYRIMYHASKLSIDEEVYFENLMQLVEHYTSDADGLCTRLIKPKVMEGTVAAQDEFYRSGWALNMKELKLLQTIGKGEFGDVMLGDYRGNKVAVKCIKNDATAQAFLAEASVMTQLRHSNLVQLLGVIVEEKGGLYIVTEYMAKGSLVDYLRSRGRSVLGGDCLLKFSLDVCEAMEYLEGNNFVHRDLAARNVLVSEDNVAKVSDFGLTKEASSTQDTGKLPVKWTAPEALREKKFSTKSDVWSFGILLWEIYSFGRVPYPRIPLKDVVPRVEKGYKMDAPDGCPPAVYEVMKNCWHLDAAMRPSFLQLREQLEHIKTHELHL

On to `c1ccc(Oc2ccc(Nc3ncc(-c4ccccc4)o3)cc2)cc1`, for which the inhibition (in general, the change of the read-out against control, counted positive when it falls) was determined as 1.07% in [1]; 0.51% in assay [2]; 0.6% in assay [3]; 1.92% in assay [4]; 3.79% in [5]; 1.22% in assay [6]. Also, the inhibition in assay [7] is 0.93%; in assay [8], 1.49%; in [9], 3.06%; in [10], 0.57%; in assay [11] it was 0.24%; in [12], -0.18%. Also, the inhibition in assay [13] is 4.16%; in assay [14], -2.63%; in assay [15], -2.48%; in [16], 2.07%; in assay [17], 2.91%; in assay [18], 4.49%. Further, the inhibition in assay [19] was 4.79%; in [20], 7.5%.
For the compound `C[C@@H](Oc1cc(-n2cnc3ccc(OCC4CCN(C)CC4)cc32)sc1C(N)=O)c1ccccc1Cl`, the inhibition came to 3.59% in assay [1]; 2.64% in assay [2]; 8.53% in assay [3]; 3.04% in assay [4]; 3.73% in assay [5]; 4.5% in [6]. The inhibition in assay [7] is 19.8%; in assay [8], 1.43%; in assay [9], 5.89%; in [10] it was 1.15%; in [11] it was 3.47%; in assay [12], -2.11%. The inhibition in assay [13] came to 7.41%; in assay [14], 1.42%; in [15], 1.71%; in [16] it was 3.99%; in [17], 4.27%; in [18], 8.9%. The results for the inhibition in [19] and in [20] were 11.6% and 9.82%, respectively.
`O=C(Nc1ccc(Oc2ccc3[nH]c(NC(=O)c4ccccc4)nc3c2)cc1)Nc1cc(C(F)(F)F)ccc1F`: the inhibition is 11.7% in [1]; 24.4% in assay [2]; 78.7% in assay [3]; -0.35% in assay [4]; 1.11% in assay [5]; 7.18% in assay [6]. The inhibition in [7] is 6.93%; in [8], 2.47%; in assay [9], 3.54%; in assay [10] it was 2.22%; in assay [11], 5.49%; in [12], 1.07%. For the same compound, the inhibition in assay [13] is 2.34%; in assay [14], 2.75%; in [15], 26%; in [16], 4.22%; in assay [17], 8.94%; in [18], 13.4%. Besides, the inhibition in [19] was determined as 64.2%; in [20] it was 13.7%.
Consider `CN(C)CCOc1ccc(-c2cc(-c3ccc4c(c3)CCC4=NO)c(-c3ccncc3)o2)cc1`, for which the inhibition in assay [1] was -1.46%; in assay [2], 0.26%; in assay [3], 1.8%; in assay [4] it was 4.94%; in [5], 7.65%; in [6], -0.5%. In addition, the inhibition in assay [7] is 7.4%; in assay [8] it was -0.03%; in assay [9], 4.41%; in assay [10], -1.42%; in [11] it was 0.59%; in [12], -2.24%. Also, the inhibition in assay [13] was -0.02%; in assay [14] it was -1.99%; in assay [15], -3.05%; in assay [16] it was 0.49%; in assay [17], -1.83%; in [18], -1.28%. In addition, the inhibition is 0.81% in [19] and -5.39% in assay [20].
Take `N#Cc1ccc(Oc2nccc(-c3c(-c4ccc(F)cc4)ncn3C3CCNCC3)n2)cc1`: the inhibition was 0.87% in [1]; 6.23% in [2]; 6.42% in assay [3]; -1.1% in assay [4]; 2.76% in [5]; -0.31% in assay [6]. Besides, the inhibition in [7] is 7.36%; in [8], 3.45%; in assay [9] it was 3.57%; in assay [10], 1.89%; in assay [11], 3.42%; in assay [12] it was -0.53%. The inhibition turned out to be 0.7% in assay [13]; 0.81% in [14]; 0.1% in assay [15]; 2.13% in assay [16]; 3.63% in [17]; 7.21% in assay [18]. Further, the inhibition was 9.65% in [19] and 11% in [20].
